# Screening data from PubChem BioAssay.
# SUMO HTRF inh: blocks human SUMOylation mediated by UBC9. HTRF SUMOylation assay, SAE1/SAE2 + UBC9, in vitro. inhibition, % at 35 µM. 290,000 tested, 0.36% active. AID 2006; in the data active means inhibition above about 50%, passing the limit was not always enough
# Target sequence (P63279 whole entry, looked up): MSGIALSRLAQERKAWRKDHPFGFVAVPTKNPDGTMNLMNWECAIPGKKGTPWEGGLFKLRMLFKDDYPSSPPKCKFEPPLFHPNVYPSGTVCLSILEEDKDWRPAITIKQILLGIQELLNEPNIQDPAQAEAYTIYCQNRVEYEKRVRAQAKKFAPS
# SIRT5 inh: sirtuin-5 (human) deacylase inhibition. Q9NXA8. Purified SirT5, succinyl-peptide AMC, trypsin-coupled fluorescence. inhibition, % at 15 µM. 330,000 tested, 1.1% active. AID 652115; in the data active means inhibition above about 15%
# NSD2 inh: NSD2 (human) methyltransferase inhibition. O96028. NSD2 peptide methylation, AlphaScreen, 120 min. inhibition, % at 12.5 µM. 310,000 tested, 0.54% active. AID 743445; in the data active means inhibition above about 50%
# Casp6 inh: inhibitors of human caspase-6; P55212; purified caspase-6, Z-VEID-R110 cleavage fluorescence; inhibition, % at 12.5 µM; 350,000 tested, 0.53% active; AID 686996;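 active means mean inhibition across replicates at least about 35%, with every replicate also reaching that limit, limit read from the data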;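 further: 0% = median of neutral control wells and 100% = no fluorescence left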
# Target sequence (P55212 24-179 limits assumed): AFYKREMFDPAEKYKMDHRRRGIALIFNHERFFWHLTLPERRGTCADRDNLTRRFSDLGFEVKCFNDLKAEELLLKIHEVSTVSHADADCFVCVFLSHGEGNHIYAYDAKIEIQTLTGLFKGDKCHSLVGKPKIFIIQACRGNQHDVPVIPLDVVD
# Target sequence (P55212 194-293 limits assumed): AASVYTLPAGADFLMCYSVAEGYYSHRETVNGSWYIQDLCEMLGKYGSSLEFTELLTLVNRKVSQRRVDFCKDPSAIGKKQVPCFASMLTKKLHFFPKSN
# * = called active by the depositor; nt = no result shown. Only some compounds are listed: those with a hit (about 1.6% of all), similar ones and a draw of the others.
SMILES,SUMO HTRF inh,SIRT5 inh,NSD2 inh,Casp6 inh
S=C(NCCCN1CCOCC1)Nc1cccc(-c2nnc3n2CCCCC3)c1,14,16*,-3,-1
Cn1ncc(Cl)c1C(=O)N/N=C/c1ccccn1,-14,22*,-4,-2
O=C1CN(S(=O)(=O)Cc2ccccc2)C[C@H]2[C@@H](c3ccc(C#CC4CC4)cc3)[C@@H](CO)N12,nt,-1,nt,-1
COC(=O)c1ccc(CNC(=O)COC(=O)c2ccccc2-c2ccccc2)cc1,nt,0,2,59*
CO[C@@H]1CN(C)C(=O)c2ccc(NC(=O)NC(C)C)cc2OC[C@@H](C)N(C(=O)C2CCC2)C[C@H]1C,nt,0,nt,-1
Cc1cc(=O)[nH]c(N/N=C/c2c(C)nn(-c3ccccc3)c2Cl)n1,19,16*,8,0
O=C(Nc1ccccc1)c1ccccc1NS(=O)(=O)c1ccc(Cl)s1,2,nt,nt,nt
C[C@@H]1CN([C@H](C)CO)C(=O)c2cc(C#CC(C)(C)O)cnc2O[C@H]1CN(C)C(=O)CC1CC1,nt,25*,nt,-3
CCCC#Cc1ccc2c(c1)O[C@@H](CN(C)Cc1ccccc1)[C@@H](C)CN([C@H](C)CO)S2(=O)=O,nt,-2,nt,-2
C[C@H](CCC(=O)OCc1cn(CC(=O)c2ccc(O)cc2)nn1)C1CC[C@H]2[C@@H]3CC[C@@H]4C[C@H](O)CC[C@]4(C)[C@H]3C[C@H](O)[C@]12C (stereo partly specified),nt,33*,nt,nt
O=C(NC[C@H]1CC[C@@H]2[C@@H](CN2S(=O)(=O)c2ccccc2)O1)NC1CCCCC1,nt,2,nt,2
Cc1ccc(S(=O)(=O)Nc2ccc3c(c2)C(=O)N([C@@H](C)CO)C[C@H](C)[C@H](CN(C)Cc2ccc(C(F)(F)F)cc2)OCCCC[C@@H](C)O3)cc1,nt,18*,nt,0
O=C(C[C@@H]1CC[C@@H](NC(=O)C2CCC2)[C@@H](CO)O1)NCC1CC1,nt,1,nt,1
CN(C)C(=O)C[C@@H]1CC[C@H]2[C@@H](COc3ccc(NC(=O)C4CCC4)cc3C(=O)N2C)O1,nt,-2,nt,1
O=C(C[C@@H]1CC[C@H](NS(=O)(=O)c2ccc(F)cc2)[C@H](CO)O1)N1CCC(Cc2ccccc2)CC1,nt,1,nt,0
Cc1cccc(-c2ccc([C@@H]3[C@H](CO)N4C(=O)CN(C(=O)c5ccccc5)C[C@@H]34)cc2)c1,nt,-10,nt,1
C[C@H]1CN([C@@H](C)CO)S(=O)(=O)c2ccc(C#CCN(C)C)cc2O[C@H]1CN(C)Cc1ccc2c(c1)OCO2,nt,-2,nt,36*
C[C@@H]1CCCCO[C@H](CN(C)Cc2ccc(C(F)(F)F)cc2)[C@@H](C)CN([C@@H](C)CO)C(=O)c2cc(NS(=O)(=O)c3ccccc3)ccc2O1,nt,20*,nt,1
O=C(NCc1ccncc1)c1ccc(Oc2ccccc2)cc1,10,-6,-2,3
COc1ccc2nc(/C(C#N)=C\c3ccc(C(=O)O)cc3)[nH]c2c1,52*,3,1,11
CO[C@@H]1CN(C)C(=O)c2cc(NS(=O)(=O)c3ccccc3)ccc2OC[C@H](C)N(C(=O)NC(C)C)C[C@@H]1C,nt,-1,nt,-3
C[C@H](NC(=O)C[C@@H]1C[C@H]2c3cc(NC(=O)C4CCC4)ccc3O[C@H]2[C@H](CO)O1)c1ccccc1,nt,2,nt,-2
COc1ccc(S(=O)(=O)Nc2ccc3c(c2)C(=O)N([C@@H](C)CO)C[C@@H](C)[C@H](CN(C)S(=O)(=O)c2ccc(F)cc2)OCCCC[C@H](C)O3)cc1,nt,8,nt,-4
CC(C)NC(=O)N1C[C@H]2[C@@H](c3ccccc31)[C@@H](CO)N2C(=O)c1ccccc1F,nt,-2,nt,-4
CC1=NN(c2ccccc2)C(=O)C1/C=C1\NC(=S)NC1=O (stereo unspecified),1,15*,102*,nt
SMILES,SUMO HTRF inh,SIRT5 inh,NSD2 inh,Casp6 inh
O=C(C1CCC1)N1CC[C@H]2[C@H](CO)Nc3ccc(C#Cc4cccc(F)c4)cc3[C@H]21,nt,20*,nt,-2
COc1ccc(/C=C/C(=O)Nc2cc(F)ccc2C)cc1S(=O)(=O)N1CCOCC1,25,18*,-3,nt
Cc1ccc(-c2ccc([C@H]3[C@H]4CN(S(=O)(=O)c5cccc(C)c5)CCCCN4[C@H]3CO)cc2)cc1,nt,17*,nt,0
Cc1ccc[n+](-c2[nH]c(=O)sc2/C=N/NC(=O)c2ccccc2[O-])c1,5,4,-1,35*
Cc1ccc2c(cnn2C(=O)CCCC(=O)NCc2ccc(Cl)cc2)c1,5,-7,nt,1
COc1ccc(CCNS(=O)(=O)c2cc3c4c(c2)C(C)C(=O)N4CCC3)cc1OC (stereo unspecified),nt,0,0,-3
Cc1ccc(CNC(=O)C2CCCN(S(=O)(=O)N3CC(C)CC(C)C3)C2)cc1 (stereo unspecified),nt,20*,-6,-2
CC(C)N1CC=C2C(C#N)=C(N)C(C#N)(C#N)C(c3ccccc3)C2C1 (stereo unspecified),24,nt,11,nt
COc1ccc(NC(=O)Nc2cccc3c2O[C@@H](CN(C)C(=O)Nc2ccc(OC)cc2)[C@H](C)CN([C@H](C)CO)C3=O)cc1,nt,-1,nt,0
Cc1ccccc1C(=O)NCCn1cc(SCC(=O)NCC2CCCO2)c2ccccc21 (stereo unspecified),-1,-2,-2,41*
CCN1CCN(C(=O)/C=C/c2ccc(F)cc2)CC1,nt,18*,4,3
Cc1cccc(-c2c3c(=O)n(C)c(=O)n(C)c3cn2-c2ccc(O)cc2)c1,nt,nt,0,nt
CC1=NN(C(N)=S)C(=O)C1N=Nc1cccc(C(=O)O)c1 (stereo unspecified),-3,24*,2,-2
Cc1ccc(C(=O)NCCC(=O)N2CCC3(CC2)NCCc2[nH]cnc23)cc1C,-1,28*,11,0
O=C(O)/C(=C\c1ccccc1Cl)c1ccc(S(=O)(=O)N2CCCCC2)s1,25,-2,26,28
CCCN(CC1CC1)C(=S)Nc1ccc(C(C)=O)cc1,-1,-2,0,1
CC(C)c1[nH]nc2c1C(C1C=CCCC1)C(C#N)=C(N)O2 (stereo unspecified),-4,0,2,3
COc1cccc(OC(C)c2ccnc3nc(/N=C/N(C)C)nn23)c1 (stereo unspecified),3,nt,-2,nt
